Compounds with a hit are over-represented: about 12% of the library has one in this group of screens.
SARS PLpro yeast-1 – inhibitors of SARS-CoV papain-like protease in yeast; S. cerevisiae expressing SARS-CoV PLpro, growth rescue; 330,000 compounds, 0.19% hits; Potency, µM (doses to about 32.9 µM), for the others: at the top dose activity, positive = growth rescue, most hits filed as activators; AID 485353; also: potency is read from the fitted curve at half-maximal effect; 0% is about no effect; nearly all actives have a fitted effect of over 55% in size
NS1 function inh – influenza NS1 inhibition. 270,000 compounds, 0.4% hits. AID 2326. Potency, µM (highest dose often 46.1 µM), for the others: at the top dose activity, positive = more growth; also: potency is read from the fitted curve at half-maximal effect; actives are rising curves; nearly all actives have a fitted effect of over 50% in size
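In this qHTS, NS1 from influenza A is expressed in budding yeast, where it slows growth. Cells are switched from glucose to 2% galactose medium (pH 6.0, -URA), treated with compound, and growth recovery is read at OD600.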
Shiga inhibitor – Shiga toxin inhibition. 290,000 compounds, 9.2% hits. inhibition, % at 38.7 µM. Vero cells, Shiga toxin protein synthesis inhibition reporter; in the data active = inhibition mostly above about 28%, no sharp cut-off; inactive = mostly below about 43%; also: 0% is about no effect
Cycloheximide cs – counter-screen hit for Shiga toxin inhibitors, cycloheximide | cell reporter, cycloheximide protein synthesis inhibition counterscreen | max response, % | 300,000 compounds, 12% hits | AID 2314; in the data active = max response mostly above about 13%, no sharp cut-off; inactive = mostly below about 14%; also: read at 38.3 µM for the half of the compounds with a filed dose; 0% is about no effect
SARS PLpro yeast-2 – Inhibits SARS-CoV PLP in yeast, hit validation. calls only. yeast expressing SARS-CoV PLpro, growth phenotype rescue. 1,000 compounds, 19% hits. shares compounds with SARS PLpro yeast-1; call rule not given here
* marks the source's active call; other numbers are inactive results; i = inactive; u = inconclusive; x = no result shown; + = active, no number. Unless noted, calls follow the shape of the full dose curve.

SMILES	SARS PLpro yeast-1	NS1 function inh	Shiga inhibitor	Cycloheximide cs	SARS PLpro yeast-2
C=CCc1cccc(/C=N/NC(=O)CCCNc2ccc(C)cc2)c1O	14µM*	1%	-9	-10	+
O=C(CCc1c[nH]c2ccccc12)NCC(=O)Nc1ccc(F)c(F)c1F	0%	x	14	-3	x
O=C(Cc1c(F)cccc1Cl)NNC(=O)Nc1ccc2c(c1)OCO2	-7%	6%	-7	-4	x
CC1CCN(c2ccccc2NC(=S)NC(=O)C(C)(C)C)CC1	0%	x	17	-2	x
C[C@]12CC[C@@H]3c4ccc(O)cc4CC[C@H]3[C@@H]1C[C@@H](O)[C@@H]2O[C@@H]1O[C@H](C(=O)O)[C@@H](O)[C@H](O)[C@H]1O	u	-1%	35	4	i
COc1ccc(CNC(=O)c2ccc(S(=O)(=O)N3CCCC3)cc2)cc1OC	u	0%	-18	-4	i
Brc1ccc(-c2csc(N3CCc4ccccc4C3)n2)cc1	0%	-1%	-9	-3	x
CCC1(c2ccc(F)cc2)NC(=O)N(CC(=O)NCc2ccc(C)cc2)C1=O (centres undefined)	0%	-1%	-3	-1	x
O=C(Cn1cnc2c(nnn2Cc2ccccc2F)c1=O)NCC1CCCO1 (centres undefined)	u	u	13	5	i
CCCC(=O)NC(c1ccc(C)cc1)c1ccc2cccnc2c1O (centres undefined)	u	-144%	-6	-1	+
Cc1cc(NC(=O)Nc2ccccc2)n(C(C)(C)C)n1	1%	-1%	-4	0	x
COc1cccc(NC(=O)Cn2cnc3c(oc4nc5c(cc43)CCCC5)c2=O)c1	u	-12%	-7	19	u
COc1ccc(S(=O)(=O)N2CCCC(C(=O)NCc3ccccc3)C2)cc1 (centres undefined)	4%	6%	18	-2	x
CC/C(CC(c1ccccc1)c1c(O)c2ccccc2oc1=O)=N\NC(N)=S (centres undefined)	13µM*	-4%	24	1	i
O=C(COC(=O)c1ccc2ncsc2c1)Nc1ncc(Cl)cc1Cl	22µM*	22%	9	37*	i
CN(CC(=O)Nc1c(Cl)cccc1Cl)C(=O)CCNS(=O)(=O)c1ccccc1C(F)(F)F	3%	x	x	x	x
COc1ccc(C(=O)CSc2nnc(NC(=O)C3CC(=O)N(c4ccccc4)C3)s2)cc1 (centres undefined)	u	11%	-14	-2	u
COc1ccccc1Nc1nc(N)nc(CSC(=S)N2CCC(C)CC2)n1	16µM*	u	31	43*	i
O=C1c2ccccc2NC(c2cn[nH]c2-c2ccccc2)N1O (centres undefined)	u	18%	15	-3	i
O=C(/C=C/c1cccc(O)c1)c1cccnc1	2%	x	19	11	x
Cc1cscn1	u	x	x	x	i
COc1ccc(F)cc1C(=O)C1CCCN(Cc2cnc(C)s2)C1 (centres undefined)	-2%	-4%	-11	-1	x
Cc1ccc(/C=C/C(=O)NCc2ccco2)o1	-7%	10%	7	-1	x
Cn1c2ccccc2n2c(=O)c(=O)n(CC(=O)c3ccc(Cl)cc3)nc12	11µM*	23%	0	-5	i
COc1ccc(-c2c/c(=N\c3nc(-c4ccccc4)c(C)s3)c3ccccc3o2)cc1O	u	-8%	-4	-2	+
SMILES	SARS PLpro yeast-1	NS1 function inh	Shiga inhibitor	Cycloheximide cs	SARS PLpro yeast-2
CC(C)CC(=O)C1CCCN(C(=O)c2ccc3oc(Cc4ccccc4)nc3c2)C1 (centres undefined)	-3%	-34%	-6	11	x
Oc1ccc(/C=N/NC(=S)Nc2cccnc2)cc1O	4%	20%	-30	1	x
CCOC(=O)C1CCN(C(=O)CC(C)c2ccccc2)CC1 (centres undefined)	x	u	-8	18	x
O=C1CSC(c2cccc(F)c2)N1c1ccccc1 (centres undefined)	0%	3%	-2	6	x
O=C1c2ccccc2NC(c2cn[nH]c2-c2ccc(Cl)cc2)N1O (centres undefined)	7.9µM*	19%	-6	-1	u
CC(=Nc1ccccc1)C1=C(O)COC1=O	u	6%	-18	-3	i
CCC(=O)c1ccc(N2CCN(C(=O)c3cc([N+](=O)[O-])ccc3N3CCN(C)CC3)CC2)c(F)c1	u	5%	29	0	+
COc1ccc(NC(=O)CSc2ccc(-c3ccccn3)nn2)cc1OC	10µM*	2%	-8	0	i
Cc1ccc(-n2nc3c(N4CCC(C(=O)NCc5ccc(C)o5)CC4)nnc(C)c3c2C)cc1	u	9%	-12	8	i
Cc1ccccc1S(=O)(=O)Cc1ccc(C(=O)NCCCN2CCN(C)CC2)o1	u	6%	-9	5	i
Cc1cc(Br)c(NC(=O)COC(=O)CC2CC3CCC2C3)c(Br)c1 (centres undefined)	-7%	x	x	x	x
CC(=O)C1=C(NC(=O)c2ccc(F)cc2)CC2C1C2(C)C (centres undefined)	-5%	-5%	29	18	x
COc1cc(-c2nn3c(-c4ccco4)nnc3s2)cc(OC)c1OC	-1%	3%	33	-2	x
COc1ccccc1N(CC(=O)N/N=C/c1c(O)ccc2ccccc12)S(C)(=O)=O	11µM*	26%	-15	-6	+
COc1cc(/C=C/C(=O)NC(C)C)ccc1OCc1ccccc1	u	12%	38	-1	+
N/C(Cc1ccc([N+](=O)[O-])cc1)=N\OC(=O)Cc1ccccc1	-7%	-22%	-8	11	x
Cc1cccc(NC(=S)NNC(=O)COc2ccc(Cl)cc2Cl)c1	10µM*	21%	-7	-1	+
CCCCC(=O)NC(c1ccc(N(CC)CC)cc1)c1ccc2cccnc2c1O (centres undefined)	4µM*	-88%	-14	0	u
COc1ccc(S(=O)(=O)N2CCCCC2)cc1C(C)C	u	-52%	-12	-3	i
CC(C)C(c1nnnn1Cc1ccc(F)cc1)N1CCN(C2CCCCC2)CC1 (centres undefined)	-3%	-7%	-8	-2	x
CNC(=O)Oc1ccc(-c2cn3cc(C)ccc3n2)cc1	-27%	-66%	6	-2	x
COCCNC(=O)CSc1nc2nn(-c3ccccc3)c(=O)c-2c2n1CCCCC2	-2%	2%	-9	1	x
Cc1oc(C(C)(C)C)cc1C(N)=O	-1%	-1%	-11	-2	x
Cc1nn(C)c(C)c1NC(=O)CC12CC3CC(CC(C3)C1)C2	0%	2%	-3	-5	x
COc1ccc(-c2nc3ccccc3c(=O)n2N)cc1	4%	0%	15	-2	x
COC(=O)CN1C(=O)COc2ccc(S(=O)(=O)NCc3ccc(Cl)cc3)cc21	-2%	4%	-3	13	x
Nc1nc(SCc2ccccc2Cl)nc2nc3c(cc12)CCCC3	u	4%	-3	3	i
